Source: PubChem (The Scripps Research Institute Molecular Screening Center)
Sampled rows, rich in hits. Any-hit rate of the full collection: about 1.1%.
LRH-1 inv ag = LRH-1 (NR5A2) inverse agonists, primary screen, cell-based, luminescence, HEK293T, StAR-luciferase reporter; hit rate 0.13% among 360,000; Nuclear receptor subfamily 5 group A member 2 (Homo sapiens), O00482; LRH-1 transfected, 24 h; inhibition, % at 3.6 µM;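 active = inhibition above the mean inhibition of all tested compounds plus 3 SD, cut at about 73% in these data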;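 also: 0% = DMSO wells and 100% = reporter-only cells lacking LRH-1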
SRC1 inh = SRC1 coactivator transcriptional activity inhibitors, primary screen, cell-based, luminescence; HEK293 GAL4-SRC1 luciferase reporter; Nuclear receptor coactivator 1 (Homo sapiens), Q15788; hit rate 0.12% among 360,000; AID 588354, 2011; inhibition, % at 3.6 µM;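 active = inhibition above the campaign mean plus 3 SD, with each screening campaign given its own cutoff, cut at about 60% in these data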;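 also: 0% = DMSO treated cells and 100% = gossypol at 36 µM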
GalR3 antag = GalR3 antagonists in HEK293 cells, primary screen, cell-based, fluorescence readout. Galanin receptor type 3 (Homo sapiens), O60755. HEK293 GalR3-CNG cAMP membrane potential fluorescence; galR3 body fused to GalR1 C-terminus. inhibition, % at 3 µM. hit rate 0.44% among 360,000. AID 651719, 2012;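 active = inhibition above the screen-wide average plus 3 SD, cut at about 13% in these data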;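 also: forskolin and galanin both at EC90 stimulate the cells; cAMP rise reported by CNG channel membrane potential dye signal; 0% = forskolin plus galanin with DMSO and 100% = forskolin alone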
Target sequence (O60755 1-299 limits assumed): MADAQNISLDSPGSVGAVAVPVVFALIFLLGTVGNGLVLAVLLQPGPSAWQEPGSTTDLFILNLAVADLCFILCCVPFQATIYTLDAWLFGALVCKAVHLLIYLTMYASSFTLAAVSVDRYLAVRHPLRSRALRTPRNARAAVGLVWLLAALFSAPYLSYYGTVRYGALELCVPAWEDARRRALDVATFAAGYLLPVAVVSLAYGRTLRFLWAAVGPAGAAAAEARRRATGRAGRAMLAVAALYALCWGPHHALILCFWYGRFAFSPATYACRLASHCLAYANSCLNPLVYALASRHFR
SRC3 inh = SRC3 coactivator transcriptional activity inhibitors, primary screen, cell-based, luminescence. HEK293 GAL4-SRC3 luciferase reporter. inhibition, % at 3.6 µM. hit rate 0.17% among 360,000. Nuclear receptor coactivator 3 (Homo sapiens), Q9Y6Q9;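 active = inhibition above a per-campaign cutoff, the mean of all compounds plus 3 SD, cut at about 60% in these data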;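 also: 0% = DMSO-treated cells and 100% = gossypol-treated cells at 36 µM; higher means less SRC3-driven luciferase light from the GAL4 reporter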
NR2F2 inh = NR2F2 transcriptional activity inhibitors, primary screen, cell-based, luciferase reporter, HEK293T, luminescence; COUP transcription factor 2 (Homo sapiens), P24468; HEK293T NGFI-A luciferase reporter; inhibition, % at 8.6 µM; hit rate 0.7% among 370,000;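 active = inhibition above a per-plate cutoff, mean inhibition of test wells between control levels plus 3 SD, cut at about 38% in these data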;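 also: cells cotransfected with COUP-TFII expression vector driving the NGFI-A reporter; 0% = median of COUP-TF2 test wells and 100% = reporter-only cells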
Target sequence (P24468 whole entry, looked up): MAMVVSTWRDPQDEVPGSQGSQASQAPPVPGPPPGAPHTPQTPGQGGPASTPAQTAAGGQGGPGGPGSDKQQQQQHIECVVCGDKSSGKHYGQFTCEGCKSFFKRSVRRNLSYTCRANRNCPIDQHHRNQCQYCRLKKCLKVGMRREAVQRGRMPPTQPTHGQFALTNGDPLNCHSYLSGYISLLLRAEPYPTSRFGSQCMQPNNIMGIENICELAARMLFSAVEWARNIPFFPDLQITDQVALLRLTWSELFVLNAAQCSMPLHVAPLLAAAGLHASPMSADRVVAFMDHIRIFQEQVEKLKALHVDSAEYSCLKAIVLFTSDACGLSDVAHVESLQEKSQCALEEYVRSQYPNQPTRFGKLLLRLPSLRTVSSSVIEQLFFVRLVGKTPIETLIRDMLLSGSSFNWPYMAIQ
SRC2 inh = inhibition of GAL4-SRC2 driven luciferase reporter, primary screen, SRC2 inhibitor project, cell-based, luminescence. hit rate 0.17% among 370,000. inhibition, % at 9 µM. Nuclear receptor coactivator 2 (Homo sapiens), Q15596. HEK293 GAL4-SRC2 luciferase reporter;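 active = inhibition above the mean inhibition of all tested compounds plus 3 SD, set per campaign, cut at about 52% in these data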;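 also: 0% = DMSO treated cells and 100% = cells given Gossypol at 36 µM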
GalR3 antag conf = GalR3 antagonist hit confirmation, cell-based, fluorescence, triplicate | hit rate 59% among 1,600 | shares compounds with GalR3 antag | inhibition, % at 3 µM | HEK293 GalR3 CNG cAMP biosensor, membrane potential fluorescence; galR3 fused to GalR1 carboxy tail; challenged with forskolin and galanin at EC90 | AID 652245, 2013;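 active = inhibition above the primary screen's cutoff, the mean inhibition of all screened compounds plus 3 SD, cut at about 13% in these data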;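 also: 0% = forskolin plus galanin and 100% = forskolin alone with DMSO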
HEK-CNG parental = nonspecific cAMP agonists in parental HEK-CNG cells, counter-screen for GalR3 antagonist project, cell-based, fluorescence, high throughput; HEK293-CNG parental cells, cAMP membrane potential fluorescence; normalised: DMSO wells 0%, forskolin wells 100%; shares compounds with GalR3 antag; hit rate 10% among 1,600; activation, % at 3 µM; in the data active = activation above about 1.3%
VP16 Luc counter = Gal4-VP16 luciferase reporter inhibitors, counter-screen for COUP-TFII antagonist project, cell-based, luminescence, HEK293; shares compounds with NR2F2 inh; inhibition, % at 8.5 µM; hit rate 25% among 2,500; AID 687007, 2013; in the data active = inhibition above about 13%
NR2F2 inh conf = NR2F2 transcriptional activity inhibitors, confirmation, cell-based, luciferase reporter, HEK293, triplicate | HEK293 NGFI-A luciferase reporter, luminescence | shares compounds with NR2F2 inh | hit rate 45% among 2,500 | AID 687008, 2013 | inhibition, % at 8.5 µM;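 active = mean inhibition over three repeats above a set limit taken from the earlier primary screen, cut at about 38% in these data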;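 also: 100% = cells given the luciferase reporter alone without the COUP-TF2 vector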
Active calls of the source: *; nt = not tested or not shown.

SMILES	LRH-1 inv ag	SRC1 inh	GalR3 antag	SRC3 inh	NR2F2 inh	SRC2 inh	GalR3 antag conf	HEK-CNG parental	VP16 Luc counter	NR2F2 inh conf
CC(=O)Nc1ccc(OCC(=O)Nc2ccc(Cl)c(S(=O)(=O)N3CCOCC3)c2)cc1	34.9	25.9	31.1*	28.2	64.6*	33.8	91.8*	-0.5	7.3	43.7*
O=C(NC1CCN(Cc2ccccc2)CC1)c1ccc2c(c1)[nH]c(=O)n2Cc1ccc(F)cc1	18.8	-8.2	54.6*	20.3	64.4*	-1.2	59.4*	0.6	2.8	34.0
O=C(Nc1ccccc1)c1ccc(S(=O)(=O)NCc2cccnc2)cc1	-6.0	29.0	-9.3	-0.8	31.9	4.4	nt	nt	nt	nt
C=CCc1cccc(CNc2cnc3ccccc3c2)c1O	16.4	4.4	59.9*	-11.7	46.6*	26.6	89.5*	-1.2	-53.5	25.4
Cc1ccc(S(=O)(=O)N(C)Cc2ccc(C(=O)N/N=C/c3ccc(OC(F)F)cc3OC(F)F)cc2)cc1	25.1	39.3	80.3*	46.0	70.1*	11.7	28.2*	-0.3	9.8	73.5*
COc1ccc(CCNC(=O)c2ccc(Cl)c(S(=O)(=O)N3CCCCCC3)c2)cc1	25.9	16.8	88.0*	12.5	62.9*	16.5	98.6*	0.0	4.7	41.4*
CCOC(=O)Cc1ccc(NC(=O)c2ccccc2Br)cc1	10.4	-5.4	-5.0	-3.4	2.0	-10.9	nt	nt	nt	nt
CC(C)Cn1c(N)c(C(=O)COC(=O)/C=C/c2ccccc2)c(=O)n(C)c1=O	17.3	-0.1	16.2*	3.2	44.6*	13.2	86.0*	0.0	7.1	35.9
O=C(Nc1ccc(Cc2ccncc2)cc1)c1ccc(S(=O)(=O)N2CCCC2)cc1	26.6	21.7	72.7*	26.3	68.6*	13.1	94.2*	-0.2	11.0	52.2*
COc1ccccc1OCC(=O)NCCC1=CCCCC1	-14.5	-5.9	nt	3.1	3.6	-20.1	2.7	0.5	nt	nt
CCCCOCC1CN(CCCC)S(=O)(=O)c2c(cccc2N2CCCC2)O1 (stereo unspecified)	nt	nt	-5.4	nt	3.4	9.7	nt	nt	nt	nt
Cn1c2ccccc2c2cnn(CC(=O)O)c(=O)c21	3.9	-1.9	nt	-1.8	-14.0	-8.6	0.6	0.9	nt	nt
C=CCOC(=O)N1CCC(NS(=O)(=O)c2ccc3c(c2)CCN3C(C)=O)CC1	nt	nt	nt	nt	8.2	24.1	nt	nt	nt	nt
COc1ccccc1C(=O)N1CCC2CCN(C(=O)OC(C)(C)C)C2C1 (stereo unspecified)	nt	nt	1.2	nt	-5.0	3.0	nt	nt	nt	nt
Cc1ccc(Oc2ccc(OCC(=O)Nc3ccncc3)cc2)cc1	61.0	40.1	104.5*	31.9	72.3*	28.7	109.3*	-0.8	19.1*	74.3*
Cc1sc2ncnc(NCC3COc4ccccc4O3)c2c1C (stereo unspecified)	42.1	25.6	100.2*	30.0	76.0*	23.7	105.1*	0.3	-3.5	61.6*
NC(=O)c1c(-c2ccc(Cl)cc2Cl)csc1NC(=O)Cc1ccccc1	15.1	8.2	95.1*	12.8	73.5*	9.6	113.4*	-1.1	-22.7	53.6*
CCNS(=O)(=O)c1ccc(CCC(=O)N2CCN(Cc3ccccc3)CC2)cc1	8.4	-12.2	-12.3	12.8	7.3	23.2	nt	nt	nt	nt
Cc1cc(Br)c(S(=O)(=O)NCc2ccncc2)cc1C	33.4	13.2	100.8*	11.4	54.0*	14.5	105.1*	-0.3	8.4	47.0*
CC(=O)OC[C@]12CC[C@H]3[C@@](C)(CC[C@H]4C(C)(C)CCC[C@]34C)[C@@H]1CC(C1=CC(=O)OC1O)O2 (stereo partly specified)	102.5*	79.6*	30.1*	85.0*	81.6*	79.8*	43.7*	1.8*	92.5*	104.8*
O=C(Nc1ccc(OC(F)(F)F)cc1)C1CCCN(C(=O)c2ccc(Cl)cc2)C1 (stereo unspecified)	-22.4	8.7	-6.4	12.6	12.3	21.7	nt	nt	nt	nt
COc1ccc(CCC(=O)Nc2ccc(Cl)c(S(=O)(=O)N3CCCC3)c2)cc1	27.0	31.4	66.5*	18.5	59.2*	21.1	111.9*	-0.5	-1.5	37.7*
CCOC(=O)COc1ccc(S(=O)(=O)NCc2ccncc2)cc1	14.5	0.0	110.2*	-3.6	48.8*	-6.3	110.8*	-0.2	-8.1	16.8
OC(c1ccc(F)cc1)c1nc(-c2ccncc2)cs1 (stereo unspecified)	16.6	16.4	13.3*	23.2	41.8*	-12.6	31.7*	-0.5	-0.9	23.3
O=S(=O)(c1ccccc1)N1CCC(O)(CSc2ccc(F)cc2)CC1	27.5	11.7	72.5*	22.8	40.5*	34.9	44.1*	-0.9	2.1	27.0
SMILES	LRH-1 inv ag	SRC1 inh	GalR3 antag	SRC3 inh	NR2F2 inh	SRC2 inh	GalR3 antag conf	HEK-CNG parental	VP16 Luc counter	NR2F2 inh conf
COc1cccc2c1[C@H](/C=C/c1ccccc1)[C@@H]([C@H](O)COC(C)=O)OC2	nt	nt	nt	nt	-1.9	22.0	nt	nt	nt	nt
Cc1cccc(NC(=O)COC(=O)c2nn(C)c(=O)c3ccccc23)c1C	13.3	-1.9	-1.1	11.8	3.9	5.8	nt	nt	nt	nt
CC(=O)Nc1ccc(NS(=O)(=O)c2ccc(-c3cnc(C4CC4)o3)cc2)cc1	27.5	-36.1	-0.4	9.4	4.7	14.7	nt	nt	nt	nt
COCCCN1C(=O)[C@H](CC(=O)NCC23CC4CC(CC(C4)C2)C3)[C@]2(C(=O)OC)CCCCC=C12	nt	nt	nt	nt	-7.4	-46.9	nt	nt	nt	nt
COc1ccc(-c2ccc(C(=O)NCc3ccc(N(C)C)cc3)c3occc23)c(C)c1	-10.9	2.7	-4.5	-20.1	1.9	-29.6	nt	nt	nt	nt
Cc1ccc(S(=O)(=O)NCc2ccncc2)cc1	46.8	0.7	22.5*	28.0	56.9*	23.6	74.0*	-0.3	3.8	40.3*
O=C(Nc1ccn(C2CCC(CO)O2)c(=O)n1)c1ccccc1 (stereo unspecified)	1.5	-1.9	4.3	16.4	3.9	-16.2	nt	nt	nt	nt
CCCCCCCC[n+]1cccc2c3ccccc3ccc21	88.2*	38.4	64.9*	81.1*	79.9*	14.7	54.1*	3.1*	13.6*	77.3*
